Measured values taken from PubChem BioAssay (EPA / NIEHS).
Records with an inconclusive call do not appear. The source made the active and inactive calls. Rule for the calls, unless noted: active = hit-call score of the fitted dose curve at least 0.9, where 1 is the maximum; inactive = score below 0.9.

Key:
[1] = ATG_NFI_CIS: Attagene CIS-FACTORIAL HepG2 Assay for human Nuclear Factor I (NFI) (AID 2282989); settings: HepG2 cis-regulatory reporter, NFI response element transcription; actives raise or lower the signal
Procedure, shortened: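 Cells: human liver HepG2, transiently transfected with promoter-regulated reporter transcription units. Exposure 24 h. Detection: fluorescent RT-PCR products separated by capillary electrophoresis, normalised to DMSO negative control.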

[2] = ATG_NF_kB_CIS: Attagene CIS-FACTORIAL HepG2 Assay for human Nuclear Factor Kappa B (NF-kB) (AID 2282991); settings: HepG2 Attagene cis-factorial NF-kB reporter mRNA; actives raise or lower the signal
Procedure, shortened: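 Measures mRNA induction of an NF-kB-responsive cis-element reporter in HepG2 cells transfected with multiple reporter units, sampled 24 h post-dosing; quantified by fluorescence after RT-PCR and capillary electrophoresis, fitted for activation or inhibition against DMSO.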

[3] = ATG_NRF2_ARE_CIS: Attagene CIS-FACTORIAL HepG2 Assay for human Nuclear Factor Erythroid 2 Related Factor 2 (NFR2) response to Antioxidant Response Elements (ARE) (AID 2282992); settings: HepG2 Attagene ARE/NRF2 reporter, transcription factor activity; actives raise or lower the signal
Procedure, shortened: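 Using transiently transfected HepG2 cells exposed for 24 h, reporter mRNA levels were determined by RT-PCR with fluorescent primer extension and capillary electrophoresis, analysed for gain or loss of signal against DMSO.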

[4] = ATG_Oct_MLP_CIS: Attagene CIS-FACTORIAL HepG2 Assay for human Octamer-Binding Transcription Factor (Oct) (AID 2282993); settings: HepG2 Attagene cis-factorial Oct reporter, mRNA; actives raise or lower the signal
Procedure, shortened: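 HepG2, transient MRTU transfection, cis promoter elements; 24 h dosing; RT-PCR/CE fluorescence read-out of reporter mRNA; fit both directions vs DMSO.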

[5] = BSK_3C_TissueFactor: BioMAP Diversity Plus: 3C Assay for Tissue Factor Biomarker Activity (AID 2282997); settings: BioMAP 3C HUVEC, tissue factor biomarker readout; actives raise or lower the signal
Procedure, shortened: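 After a 24 h chemical exposure of primary human umbilical vein endothelial cells, Tissue Factor levels were quantified by ELISA.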

[6] = BSK_3C_uPAR: BioMAP Diversity Plus: 3C Assay for Urokinase-type plasminogen activator receptor (uPAR) Biomarker Activity (AID 2282998); settings: BioMAP 3C HUVEC, uPAR biomarker ELISA; actives raise or lower the signal
Procedure, shortened: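 A multiplexed primary-cell system built on human umbilical vein endothelium was used, with chemical present for 24 h before reading. Cell-surface uPAR was detected by ELISA; signal change in either direction counted against DMSO.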

[7] = BSK_3C_VCAM1: BioMAP Diversity Plus: 3C Assay for Vascular cell adhesion molecule 1 (VCAM1) Biomarker Activity (AID 2282999); settings: BioMAP 3C HUVEC, VCAM1 ELISA, cytokine-stimulated; actives raise or lower the signal
Procedure, shortened: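 HUVEC primary cells, 24 h compound exposure; VCAM-1 by ELISA; gain/loss of signal fitted bidirectionally vs DMSO baseline.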

[8] = BSK_4H_Eotaxin3: BioMAP Diversity Plus: 4H Assay for Eotaxin 3 Biomarker Activity (AID 2283000); settings: primary human endothelial cells (HUVEC); actives raise or lower the signal
Procedure, shortened: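 Chemicals were added to human umbilical vein endothelium cultures, and Eotaxin-3 was quantified by ELISA at 24 h. Values were derived by bidirectional fitting with DMSO serving as negative control and activity baseline.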

[9] = molecular target: human Peroxisome Proliferator-activated Receptor delta (PPARd), PPARD (gene 5467) (UniProt Q03181); assay: ATG_PPARd_TRANS: Attagene TRANS-FACTORIAL HepG2 Assay for human Peroxisome Proliferator-activated Receptor delta (PPARd) (AID 2283002; active = hit-call score of the fitted dose curve at least 0.9, where 1 is the maximum)
Procedure, shortened: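 HepG2 cells transiently transfected with GAL4-UAS multiplexed reporter units driven by exogenous chimeric NR-GAL4 proteins; 24 h compound exposure. Reporter mRNA measured by RT-PCR, 6-FAM primer extension, HpaI digestion and capillary electrophoresis; gain of signal fitted relative to DMSO.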

[10] = read-out: Intercellular Adhesion Molecule 1 (ICAM1), ICAM1 (gene 3383); assay: BSK_3C_ICAM1: BioMAP Diversity Plus: 3C Assay for Intercellular Adhesion Molecule 1 (ICAM1) Biomarker Activity (AID 2283003); settings: primary human endothelial cells (HUVEC); actives raise or lower the signal
Procedure, shortened: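 ELISA readout of ICAM1 in human umbilical vein endothelial cells in the 3C system, taken 24 h post-dose. Gain or loss of signal versus DMSO was fitted in both directions, with SRB total-protein staining run in parallel.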

[11] = BSK_3C_Proliferation: Cell Proliferation Assessment in the BioMAP Diversity Plus: 3C Assay (AID 2283006); settings: primary human endothelial cells (HUVEC);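 for AC50: potency may reflect either rise or fall in cell number versus DMSO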
Procedure, shortened: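 Proliferation as total protein: sulforhodamine B (0.1%) stain of TCA-fixed subconfluent human umbilical vein endothelial cells, absorbance 560 nm, 48 h after dosing. Activity fitted in both directions against DMSO baseline.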

[12] = molecular target: Nuclear receptor subfamily 1 group I member 2 (Homo sapiens) (UniProt O75469); assay: ATG_PXR_TRANS: Attagene TRANS-FACTORIAL HepG2 Assay for human Pregnane X Receptor (PXR) (AID 2283008; active = hit-call score of the fitted dose curve at least 0.9, where 1 is the maximum)
Procedure, shortened: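 Multiplexed TRANS reporter panel in HepG2; this component tracks PXR-Gal4-driven reporter mRNA after 24 h dosing, measured by RT-PCR with capillary electrophoresis fluorescence, fitted against DMSO.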

[13] = molecular target: human RAR-related Orphan Receptor gamma (RORg), RORC (gene 6097) (UniProt P51449); assay: ATG_RORg_TRANS: Attagene TRANS-FACTORIAL HepG2 Assay for human RAR-related Orphan Receptor gamma (RORg) (AID 2283011; active = hit-call score of the fitted dose curve at least 0.9, where 1 is the maximum)
Procedure, shortened: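 First, HepG2 liver cells were transfected with GAL4-UAS-driven reporter constructs and the RORg-Gal4 fusion. Next, they were treated with chemical for 24 h. Finally, reporter mRNA was quantified by RT-PCR and capillary electrophoresis, with upward activity fitted against DMSO.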

[14] = molecular target: Cellular tumor antigen p53 (Homo sapiens) (UniProt P04637); assay: ATG_p53_CIS: Attagene CIS-FACTORIAL HepG2 Assay for human p53 Transcription Factor (AID 2282994); settings: HepG2 p53 cis-element reporter, Attagene mRNA; actives raise or lower the signal
Procedure, shortened: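 In HepG2 cells, reporter transcription units under cis-regulatory promoters were transiently introduced. Following 24 h treatment, RNA was processed to labelled, digested cDNA fragments read by capillary electrophoresis; fitting was bidirectional versus DMSO.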

[15] = molecular target: human Peroxisome Proliferator-activated Receptor alpha (PPARa), PPARA (gene 5465) (UniProt Q07869); assay: ATG_PPARa_TRANS: Attagene TRANS-FACTORIAL HepG2 Assay for human Peroxisome Proliferator-activated Receptor alpha (PPARa) (AID 2283001; active = hit-call score of the fitted dose curve at least 0.9, where 1 is the maximum)
Procedure, shortened: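 HepG2, transient MRTU transfection, 24 h treatment. RT-PCR → FAM labelling → capillary electrophoresis. Fit vs DMSO, positive direction.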

[16] = molecular target: human Retinoic Acid Receptor beta (RARb), RARB (gene 5915) (UniProt P10826); assay: ATG_RARb_TRANS: Attagene TRANS-FACTORIAL HepG2 Assay for human Retinoic Acid Receptor beta (AID 2283004; active = hit-call score of the fitted dose curve at least 0.9, where 1 is the maximum)
Procedure, shortened: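 Transient transfection of HepG2 with multiple reporter units → chemical dosing, 24 h → total RNA isolation → RT with oligo(dT) → reporter-specific PCR, 6-FAM primer extension, HpaI digest → capillary electrophoresis. Positive direction vs DMSO control.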

[17] = molecular target: Retinoic acid receptor alpha (Homo sapiens) (UniProt P10276); assay: ATG_RARa_TRANS: Attagene TRANS-FACTORIAL HepG2 Assay for human Retinoic Acid Receptor alpha (RARa) (AID 2283005; active = hit-call score of the fitted dose curve at least 0.9, where 1 is the maximum)
Procedure, shortened: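 HepG2 transiently transfected with multiplex GAL4-UAS reporter units including a human RARa–GAL4 chimera; 24 h compound exposure. Reporter mRNA quantified by RT-PCR, 6-FAM labeling and capillary electrophoresis; gain of signal versus DMSO.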

[18] = molecular target: Peroxisome proliferator-activated receptor gamma (Homo sapiens) (UniProt P37231); assay: ATG_PPARg_TRANS: Attagene TRANS-FACTORIAL HepG2 Assay for human Peroxisome Proliferator-activated Receptor-gamma (PPARg) (AID 2283007; active = hit-call score of the fitted dose curve at least 0.9, where 1 is the maximum)
Procedure, shortened: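 Gain-of-signal endpoint relative to DMSO, derived from reporter mRNA levels quantified by RT-PCR and capillary electrophoresis. Cells were HepG2 transiently expressing a chimeric NR-Gal4 construct with GAL4-UAS reporters, exposed to chemicals for 24 h.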

[19] = molecular target: human Retinoic Acid Receptor gamma (RARg), RARG (gene 5916) (UniProt P13631); assay: ATG_RARg_TRANS: Attagene TRANS-FACTORIAL HepG2 Assay for human Retinoic Acid Receptor gamma (RARg) (AID 2283009; active = hit-call score of the fitted dose curve at least 0.9, where 1 is the maximum)
Procedure, shortened: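 Transactivation of exogenous RARg-Gal4 fusion measured as reporter transcript induction after 24 h in transfected HepG2 cells. RNA reverse-transcribed, amplified, fluorescently labeled and resolved by capillary electrophoresis; increase relative to DMSO.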

Measured: AC50

Sequence of Retinoic acid receptor alpha (Homo sapiens) (P10276 whole entry, looked up, the tested form may be a part): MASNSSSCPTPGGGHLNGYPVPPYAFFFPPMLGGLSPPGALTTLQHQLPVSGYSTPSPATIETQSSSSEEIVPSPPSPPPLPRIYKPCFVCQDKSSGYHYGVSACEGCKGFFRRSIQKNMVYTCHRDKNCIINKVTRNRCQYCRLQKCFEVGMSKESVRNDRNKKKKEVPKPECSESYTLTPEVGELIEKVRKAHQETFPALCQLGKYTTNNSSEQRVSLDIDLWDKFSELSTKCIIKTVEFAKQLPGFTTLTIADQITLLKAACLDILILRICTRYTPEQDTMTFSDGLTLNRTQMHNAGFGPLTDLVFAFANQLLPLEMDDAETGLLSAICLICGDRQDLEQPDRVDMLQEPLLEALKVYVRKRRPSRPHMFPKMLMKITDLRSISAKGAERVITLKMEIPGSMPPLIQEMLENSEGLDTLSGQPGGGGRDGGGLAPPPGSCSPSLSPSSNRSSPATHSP
Sequence of human RAR-related Orphan Receptor gamma (RORg), RORC (gene 6097) (P51449 whole entry, looked up, the tested form may be a part): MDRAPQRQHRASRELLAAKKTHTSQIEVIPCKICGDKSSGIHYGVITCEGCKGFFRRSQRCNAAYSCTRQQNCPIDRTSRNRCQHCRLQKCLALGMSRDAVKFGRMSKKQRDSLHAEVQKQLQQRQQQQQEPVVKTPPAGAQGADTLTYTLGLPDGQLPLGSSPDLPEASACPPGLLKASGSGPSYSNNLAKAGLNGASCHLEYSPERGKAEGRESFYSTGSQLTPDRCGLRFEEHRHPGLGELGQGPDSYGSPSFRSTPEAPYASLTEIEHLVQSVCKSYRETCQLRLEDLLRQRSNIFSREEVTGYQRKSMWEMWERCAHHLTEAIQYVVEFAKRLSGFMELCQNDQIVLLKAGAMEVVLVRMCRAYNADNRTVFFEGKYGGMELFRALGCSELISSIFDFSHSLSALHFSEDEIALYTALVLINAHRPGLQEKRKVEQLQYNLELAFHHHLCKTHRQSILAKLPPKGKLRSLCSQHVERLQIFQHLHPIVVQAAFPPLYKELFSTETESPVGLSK
Sequence of Nuclear receptor subfamily 1 group I member 2 (Homo sapiens) (O75469 whole entry, looked up, the tested form may be a part): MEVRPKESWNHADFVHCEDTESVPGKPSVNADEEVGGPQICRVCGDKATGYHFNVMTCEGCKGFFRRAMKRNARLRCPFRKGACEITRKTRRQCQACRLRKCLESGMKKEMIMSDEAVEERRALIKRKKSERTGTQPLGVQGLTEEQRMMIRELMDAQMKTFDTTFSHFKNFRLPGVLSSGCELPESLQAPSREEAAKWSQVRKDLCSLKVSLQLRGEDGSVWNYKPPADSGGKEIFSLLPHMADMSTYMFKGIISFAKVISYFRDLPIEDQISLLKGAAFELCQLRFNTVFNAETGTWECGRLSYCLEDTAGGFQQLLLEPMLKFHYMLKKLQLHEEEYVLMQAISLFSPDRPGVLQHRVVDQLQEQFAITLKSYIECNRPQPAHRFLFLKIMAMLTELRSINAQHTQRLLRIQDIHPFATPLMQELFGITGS
Sequence of human Peroxisome Proliferator-activated Receptor alpha (PPARa), PPARA (gene 5465) (Q07869 whole entry, looked up): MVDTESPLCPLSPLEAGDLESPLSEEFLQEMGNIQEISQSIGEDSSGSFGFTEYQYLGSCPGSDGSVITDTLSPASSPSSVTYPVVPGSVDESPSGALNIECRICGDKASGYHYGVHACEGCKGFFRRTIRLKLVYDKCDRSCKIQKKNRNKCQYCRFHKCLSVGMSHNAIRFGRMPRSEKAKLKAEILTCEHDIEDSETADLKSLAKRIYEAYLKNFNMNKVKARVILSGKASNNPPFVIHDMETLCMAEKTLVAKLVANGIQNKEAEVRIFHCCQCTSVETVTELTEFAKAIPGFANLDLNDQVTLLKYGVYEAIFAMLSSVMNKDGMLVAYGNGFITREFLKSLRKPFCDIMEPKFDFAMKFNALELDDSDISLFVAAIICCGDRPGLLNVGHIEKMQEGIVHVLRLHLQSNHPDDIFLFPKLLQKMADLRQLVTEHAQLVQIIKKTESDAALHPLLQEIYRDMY
Sequence of Peroxisome proliferator-activated receptor gamma (Homo sapiens) (P37231 whole entry, looked up, the tested form may be a part): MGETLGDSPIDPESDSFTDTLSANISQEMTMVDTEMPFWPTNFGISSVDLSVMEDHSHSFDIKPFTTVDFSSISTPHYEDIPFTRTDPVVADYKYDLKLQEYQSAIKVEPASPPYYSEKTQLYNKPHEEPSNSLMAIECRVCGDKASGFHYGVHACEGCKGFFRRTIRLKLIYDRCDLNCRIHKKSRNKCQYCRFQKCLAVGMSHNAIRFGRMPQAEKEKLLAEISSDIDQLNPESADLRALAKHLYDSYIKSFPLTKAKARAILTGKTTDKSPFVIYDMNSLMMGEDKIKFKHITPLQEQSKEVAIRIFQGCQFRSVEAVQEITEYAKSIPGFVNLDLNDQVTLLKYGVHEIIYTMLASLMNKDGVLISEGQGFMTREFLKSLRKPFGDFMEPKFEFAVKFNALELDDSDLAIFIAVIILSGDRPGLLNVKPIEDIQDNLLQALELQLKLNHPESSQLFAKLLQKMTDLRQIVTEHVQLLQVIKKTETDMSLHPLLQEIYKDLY
Sequence of human Peroxisome Proliferator-activated Receptor delta (PPARd), PPARD (gene 5467) (Q03181 whole entry, looked up, the tested form may be a part): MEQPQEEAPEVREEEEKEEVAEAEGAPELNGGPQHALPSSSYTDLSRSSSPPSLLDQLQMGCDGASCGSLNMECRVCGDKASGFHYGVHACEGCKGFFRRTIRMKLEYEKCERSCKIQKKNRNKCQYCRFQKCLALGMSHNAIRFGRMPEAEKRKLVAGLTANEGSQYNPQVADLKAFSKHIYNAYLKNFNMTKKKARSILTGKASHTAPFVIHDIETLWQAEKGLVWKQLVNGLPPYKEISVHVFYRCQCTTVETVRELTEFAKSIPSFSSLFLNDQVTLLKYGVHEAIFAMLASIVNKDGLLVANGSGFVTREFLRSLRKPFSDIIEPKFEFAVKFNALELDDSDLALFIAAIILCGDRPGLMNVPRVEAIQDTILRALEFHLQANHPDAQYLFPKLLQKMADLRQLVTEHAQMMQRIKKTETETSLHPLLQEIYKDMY
Sequence of Cellular tumor antigen p53 (Homo sapiens) (P04637 whole entry, looked up, the tested form may be a part): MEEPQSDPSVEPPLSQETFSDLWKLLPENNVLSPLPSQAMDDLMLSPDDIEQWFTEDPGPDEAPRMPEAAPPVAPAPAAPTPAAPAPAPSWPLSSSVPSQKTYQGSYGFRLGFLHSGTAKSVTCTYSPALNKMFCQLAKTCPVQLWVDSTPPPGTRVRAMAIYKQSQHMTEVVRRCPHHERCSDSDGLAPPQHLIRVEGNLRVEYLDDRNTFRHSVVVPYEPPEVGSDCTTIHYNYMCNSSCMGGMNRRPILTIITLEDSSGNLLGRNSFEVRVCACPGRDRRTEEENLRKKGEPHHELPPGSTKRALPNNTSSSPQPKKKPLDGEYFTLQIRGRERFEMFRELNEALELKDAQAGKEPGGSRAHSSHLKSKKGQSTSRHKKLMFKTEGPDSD
Sequence of human Retinoic Acid Receptor gamma (RARg), RARG (gene 5916) (P13631 whole entry, looked up, the tested form may be a part): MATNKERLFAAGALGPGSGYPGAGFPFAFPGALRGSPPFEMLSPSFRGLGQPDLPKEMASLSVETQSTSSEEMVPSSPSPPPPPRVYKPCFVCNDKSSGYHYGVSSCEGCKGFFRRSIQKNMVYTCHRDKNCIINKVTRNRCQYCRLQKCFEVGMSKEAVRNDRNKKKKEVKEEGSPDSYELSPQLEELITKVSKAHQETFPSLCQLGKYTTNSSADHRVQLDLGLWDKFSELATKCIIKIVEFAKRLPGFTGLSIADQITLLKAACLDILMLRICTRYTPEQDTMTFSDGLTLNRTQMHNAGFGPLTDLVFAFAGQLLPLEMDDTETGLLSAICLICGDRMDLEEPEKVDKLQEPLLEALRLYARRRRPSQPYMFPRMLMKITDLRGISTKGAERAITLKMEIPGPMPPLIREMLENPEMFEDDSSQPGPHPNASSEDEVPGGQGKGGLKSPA
Sequence of human Retinoic Acid Receptor beta (RARb), RARB (gene 5915) (P10826 whole entry, looked up): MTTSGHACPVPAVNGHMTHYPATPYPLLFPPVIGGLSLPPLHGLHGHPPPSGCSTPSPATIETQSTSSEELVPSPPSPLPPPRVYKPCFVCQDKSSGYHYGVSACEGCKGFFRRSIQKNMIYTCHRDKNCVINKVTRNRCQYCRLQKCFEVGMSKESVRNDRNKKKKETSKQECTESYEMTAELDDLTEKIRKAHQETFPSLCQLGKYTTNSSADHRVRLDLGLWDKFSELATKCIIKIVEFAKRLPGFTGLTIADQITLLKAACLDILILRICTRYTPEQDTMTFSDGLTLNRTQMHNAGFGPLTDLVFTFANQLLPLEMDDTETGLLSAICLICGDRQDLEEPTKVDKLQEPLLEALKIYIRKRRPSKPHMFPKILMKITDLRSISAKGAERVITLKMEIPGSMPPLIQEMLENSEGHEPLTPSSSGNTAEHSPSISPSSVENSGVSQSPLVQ

CC(C)OC(=O)C(C)(C)Oc1ccc(C(=O)c2ccc(Cl)cc2)cc1
active: [3] 25 µM | [4] 19.8 µM | [6] 30.6 µM | [8] 32.4 µM | [11] 15.8 µM | [12] 5.53 µM
inactive: [1] | [2] | [5] | [7] | [9] | [10] | [13]

Oc1ccccc1O
active: [3] 13.1 µM | [4] 31.1 µM | [5] 2.96 µM | [7] 2.17 µM | [11] 10.1 µM
not listed: [2] | [9] | [12]
inactive: all other assays above

O=C1c2c(O)cccc2Cc2cccc(O)c21
inactive: [1] | [3] | [4] | [14] | [6] | [7] | [8] | [15] | [10]
active: [5] 5.39 µM | [11] 15 µM

OCC(O)CO
inactive: [5] | [6] | [7] | [8] | [10] | [11]

Cn1cnc2c1c(=O)[nH]c(=O)n2C
not listed: [9] | [14] | [15] | [16] | [17]
inactive: all other assays above

CC(C)COC(=O)CCCCC(=O)OCC(C)C
not listed: [9] | [14]
inactive: all other assays above

CC(C)c1cccc(C(C)C)c1
not listed: [13] | [14] | [15] | [17] | [18] | [19]
inactive: all other assays above

CC(C)c1cccc(C(C)C)c1NC(=O)NS(=O)(=O)c1cc(C(C)(C)O)co1
active: [12] 9.03 µM
not listed: [2] | [9] | [17] | [18]
inactive: all other assays above

Nc1nc(=S)c2[nH]cnc2[nH]1
active: [3] 2.69 µM | [4] 35.5 µM
not listed: [2] | [9] | [12] | [14]
inactive: all other assays above

CC(=O)S[C@H](C(=O)N[C@H]1Cc2ccccc2[C@H]2CCC[C@@H](C(=O)O)N2C1=O)C(C)C
not listed: [9] | [13] | [15] | [16] | [17] | [19]
inactive: all other assays above

NC1CCCCC1
not listed: [2] | [14] | [16] | [18]
inactive: all other assays above
